An excerpt weighted towards active compounds, which were near 6.3% of everything screened.
RORg inh: blocks mouse ROR gamma transcriptional activity | P51450 | 5.4% of 310,000 active | Potency, µM (doses to about 53.6 µM), for the others: at the highest dose activity change, negative = inhibition, most hits filed as inhibitors | Drosophila S2 Gal4-RORgamma UAS-luciferase reporter, 20 h; also: % is scaled to controls: 0 for no effect and ±100 for the full control effect; nearly all actives have a fitted effect of over 60% in size
Target sequence (P51450 whole entry, looked up, the tested form may be a part): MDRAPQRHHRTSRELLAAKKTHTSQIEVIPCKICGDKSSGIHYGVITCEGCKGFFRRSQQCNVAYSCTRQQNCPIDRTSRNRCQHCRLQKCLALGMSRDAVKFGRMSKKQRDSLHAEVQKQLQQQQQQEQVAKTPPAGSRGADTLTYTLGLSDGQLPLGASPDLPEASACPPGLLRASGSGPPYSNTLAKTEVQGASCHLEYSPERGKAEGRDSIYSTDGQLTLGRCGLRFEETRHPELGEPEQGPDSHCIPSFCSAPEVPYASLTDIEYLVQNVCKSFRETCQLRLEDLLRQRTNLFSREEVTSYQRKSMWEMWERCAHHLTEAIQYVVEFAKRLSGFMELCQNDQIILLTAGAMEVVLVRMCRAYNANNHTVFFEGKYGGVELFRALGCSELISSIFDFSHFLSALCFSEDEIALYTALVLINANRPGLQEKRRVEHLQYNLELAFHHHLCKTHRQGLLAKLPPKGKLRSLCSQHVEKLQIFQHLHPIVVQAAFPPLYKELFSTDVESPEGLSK
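Drosophila S2 cells stably expressing Gal4-DBD/mouse RORγ fusion under metallothionein promoter plus UAS-luciferase; compound 1 h, then 700 uM CuSO4 induction for 20 h at ambient temperature; inhibition read as reduced luminescence.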
ATXN2 expr inh: reduces ATXN2 reporter expression in HEK-293 cells. HEK-293 ATXN2-luciferase reporter, luminescence, 24 h. Potency, µM (doses to about 57 µM), for inactives: at the highest dose activity change, negative = inhibition, most hits filed as inhibitors. 0.72% of 360,000 active; also: % is scaled to controls: 0 for no effect and ±100 for the full control effect; nearly all actives have a fitted effect of over 55% in size
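qHTS (up to 57 uM final) was run with 24 h compound exposure of reporter cells at 37 °C. Each well was multiplexed: SteadyGlo luminescence measured ATXN2-luciferase expression after a fluorogenic Gly-Phe-AFC viability readout (25 uM final).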
TGFb inhibitor: TGF-b pathway inhibition; AID 588855; Potency, µM (top dose mostly 46.1 µM), without a hit: at the top dose activity, negative = inhibition, actives largely listed as inhibitors; 1.2% of 410,000 active; HepG2 CAGA-GFP TGF-b/SMAD3 reporter, GFP fluorescence, 18 h; TGF-beta stimulated, 500 pg/mL final; also: % is scaled to controls: 0 for no effect and ±100 for the full control effect; nearly all actives have a fitted effect of over 65% in size
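HEPG2 CAGA-GFP reporter cells (1000/well, DMEM with 1% FBS) received compounds, then recombinant TGF-beta at 500 pg/mL final for 18 hours at 37 degrees C. Per-cell GFP summed per well was normalised to unstimulated and stimulated DMSO controls before curve fitting.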
ATXN viability: viability counter-screen for ATXN expression inhibitors. S2 cells (HEK-293 line with an ATXN2-luciferase reporter) viability, CellTiter-Fluor protease fluorescence, 24 h. Potency, µM (doses to about 56.7 µM), hits mostly cytotoxic. 0.49% of 400,000 active. AID 651635; also: nearly all actives have a fitted effect of over 40% in size
Gal4-VP16 FLuc: counter-screen for ROR gamma inhibitors: Gal4-VP16 reporter; Drosophila S2 Gal4-VP16 UAS-luciferase, luminescence, 20 h; Potency, µM (doses to about 53.6 µM), for the others: at the top dose activity, negative = inhibition, usual class: inhibitors; 3.5% of 310,000 active; AID 2546;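 also: Gal4-VP16 expression switched on by copper sulfate through the metallothionein promoter; % is scaled to controls: 0 for no effect and ±100 for the full control effect; nearly all actives have a fitted effect of over 50% in size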
HepG2 viability: HepG2 cytotoxicity, counter-screen for TGF-b inhibitors; 0.76% of 410,000 active; Potency, µM (titrated, usually from 46.1 µM), for inactives: at the top dose activity change, negative = cytotoxicity, usual class: cytotoxic; HepG2 CAGA-GFP viability, ATP luminescence, 18 h; AID 588856
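HepG2 CAGA-GFP cells (1000/well, DMEM with 1% FBS) received compound, then TGF-beta at 500 pg/mL final, and were incubated 18 hours at 37 degrees C. Viability was read by CellTiter-Glo luminescence. Media-only wells were set as complete cell-killing and DMSO as no toxicity.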
* marks the source's active call; other numbers are inactive results; i = inactive; ? = inconclusive; . = no result given; ! = a repeat was not active; [ ] = dose if it differs, or a comment. Calls follow the shape of the dose curve; as a rule, active = well fitted curve in the direction sought with a large enough effect; inconclusive = small, poorly fitted or top-dose-only effect, or another doubt; inactive = no such curve, though single readings can be large; an effect the other way counts as inactive or inconclusive. Potency is read from the fitted curve at half-maximal effect.

SMILES | RORg inh | ATXN2 expr inh | TGFb inhibitor | ATXN viability | Gal4-VP16 FLuc | HepG2 viability
COc1ccc(-n2ncc(C(=O)NCc3cccs3)c2C2CCN(C(=O)OC(C)(C)C)CC2)cc1 | . | . | 0% | . | . | -22%
Cc1ccccc1C(=O)c1cccn1CC(=O)NCCN1CCN(c2cccc(C)c2C)CC1 | ? | ? | ? | ? | ? | 13µM*
O=C(O)c1ccc(NC(=S)NC(=O)c2cncc(Br)c2)cc1 | ? | . | -4% | i | ? | -1%
O=C(Cc1ccccc1)N/N=C/c1cc(Br)cc(Cl)c1O | 0.56µM* | -27%[11.3 µM] | -2% | . | 1.3µM* | -16%
CSc1ccc2c(c1)[C@H](N1CCN(C)CC1)Cc1ccccc1S2 | ? | . | . | i | -25% | .
Cc1ccc(C(=O)c2ccccc2C(=O)O)c(O)c1 | 1% | -7% | 6% | i | 2% | 0%
Cc1ccc(/C=N/NC(=O)c2nnn(-c3nonc3N)c2CSc2ccccc2)s1 | 4µM* | -14% | -1% | i | 5µM* | -1%
Cc1cnc(C)c(-c2cccc3c2OC(CNC(=O)C[C@@H]2C[C@@H](C)NC(=S)N2)C3)n1 (some centres not stated) | . | . | . | i | . | .
Nc1c(C(=O)Nc2ccccc2)nnn1-c1ccc2c(c1)OCCO2 | 10µM* | -38% | 0% | i | ? | 3%
Nn1cnnc1SCC(=O)Nc1ccc(C2CCCCC2)cc1 | 20% | 42% | -25% | i | -10% | -4%
Cn1c(=O)nc2n(-c3ccc(Cl)c(Cl)c3)c3cc(Cl)ccc3cc-2c1=O | . | 4% | -18% | i | . | -17%
O=C(NC(=S)N1CCN(c2ccc(Cl)cc2[N+](=O)[O-])CC1)c1ccco1 | 0.28µM* | -8% | 7% | i | 0.25µM* | -7%
Cc1ccc(C(O)(C(=O)NNc2ccccn2)c2ccc(C)cc2)cc1 | 10µM* | -19% | 10% | i | ? | -47%
O=C(N/N=C/c1cc(Br)ccc1O)C(c1ccncc1)N1CCOCC1 (configuration not stated) | 5µM* | ? | ? | i | 16µM* | 22%
CCOC(=O)c1c(-c2ccc(OC)c(OC)c2)csc1NC(=O)c1ccc(C)cc1 | . | 2% | 2% | i | . | -9%
COc1cc2c(cc1OC)CN(C(=S)Nc1ccc(C)cc1C)CC2 | 10µM* | -6% | 33% | i | 20µM* | 49%
CCC(=O)c1ccc(OCC(=O)Nc2nc(-c3cccnc3)cs2)cc1 | . | 18% | -2% | i | . | -1%
CCOC(=O)N1CCN(S(=O)(=O)c2ccc(C(=O)Nc3nnc(C4CC4)o3)cc2)CC1 | 1.8µM* | -20% | 1% | i | 3.2µM* | 4%
CCC(=O)N1CCN(c2ccc(NC(=S)NC(=O)c3cccc([N+](=O)[O-])c3)cc2)CC1 | ? | -11% | 2% | i | ? | -31%
COc1ccc(C(=O)NC(=O)Nc2cc(C)ccn2)cc1 | 0.04µM* | ? | 4% | ? | 0.18µM* | -13%
CC1(C)COC(c2cccn2Cc2ccc(F)cc2Cl)=N1 | ? | -2% | 6% | i | -7% | -11%
c1cnc2ccc3ncccc3c2c1 | -9% | 34% | 4% | i | 1% | 0%
CCN(CCN(C)C)C(=O)C1CCN(S(=O)(=O)c2c(C)noc2/C=C/c2ccccc2F)CC1 | ? | . | ? | ? | ? | 16µM*!
CSC[C@H]1CN(CCc2ccccc2)C(=O)[C@@H]1CC(=O)Nc1ccccc1 | . | 2% | 6% | i | . | -7%
CC(=O)c1ccc(OC2(C)CCN(Cc3ccc4ccccc4c3)C2)cc1 (configuration not stated) | . | -15% | -9% | i | . | -30%
SMILES | RORg inh | ATXN2 expr inh | TGFb inhibitor | ATXN viability | Gal4-VP16 FLuc | HepG2 viability
O=C(OCc1cn([C@@H]2CN(CC3CCCCC3)[C@@H](c3ccccc3)C[C@H]2O)nn1)c1ccccc1 | . | ? | 3% | 25µM* | . | -6%
Oc1ccc(N=Nc2c(O)ccc3ccccc23)cc1 | ? | -14% | ? | ? | 13µM* | 14µM*
Cc1cccc(C=NNc2cc(N3CCOCC3)nc(OCCc3ccccn3)n2)c1 | . | 0.97µM* | . | . | . | .
CCOc1ccc(/C=N/NC(=S)Nc2c(C)cccc2C)cc1 | 1µM* | -23% | -14% | i | 2µM* | -33%
COc1ccc(C=Cc2cc(OC)c(OC)c(OC)c2)cc1NC(=O)[C@H](N)CO | . | -11% | . | . | . | .
O=C(NCCN1CCOCC1)NC1(C(F)(F)F)Oc2ccc(Cl)cc2O1 (configuration not stated) | 0.32µM* | 0% | 0% | i | ? | -20%
COc1ccccc1CCNCc1cc2cccc(C)c2nc1-c1cccs1 | . | . | . | i | . | .
Cc1cnc(-n2ncc(C(=O)NCC3CCCN(C)C3)c2C)nc1-c1cccs1 (configuration not stated) | . | . | . | i | . | .
O=C(NNC(=O)c1ccc([N+](=O)[O-])cc1)c1ccc(F)cc1 | . | 13% | -8% | i | . | 20%
O=[N+]([O-])c1cc(Cl)ccc1N1CCCCC1 | 8% | -13% | 0% | i | -3% | -11%
COc1ccc2cc(-c3cc(C(=O)OCC(=O)NC4CCS(=O)(=O)C4)c4ccccc4n3)ccc2c1 (configuration not stated) | 2.8µM* | ? | ? | . | 1.8µM* | -14%
O=c1c(Cl)c(Cl)cnn1Cc1nnc(-c2ccc(Cl)cc2)o1 | ? | ? | 13µM* | ? | ? | 11µM*
Cc1cc(NC(=O)c2c(F)cccc2F)n(-c2nc3ccccc3[nH]2)n1 | 3.5µM* | -29% | ? | i | 6.3µM* | -50%
Cc1ccc(NCc2ccc(O)c3ncccc23)cc1 | 1µM* | 9% | -2% | i | 1.8µM* | -11%
COC(=O)[C@H](CC(C)C)NC(=O)c1ccc(NC[C@@H](N)CS)cc1-c1cccc2ccccc12 | -8% | . | . | . | -26% | .
Nc1nc2c(ncn2COC(CO)CO)c(=O)[nH]1 | -26% | 24µM*! | -2% | i | -6% | 2%
